SMILES strings stand for the structures. Results filed as inconclusive are left out. Where a call stands in place of a potency, no number is given. Activity calls are given as the source filed them. Calls follow the shape of the dose curve; as a rule, active = well fitted inhibition curve with a large enough effect; inconclusive = small, poorly fitted or top-dose-only effect; inactive = flat fitted curve, though single readings scatter.

The values that follow come from PubChem BioAssay AID2530 (National Center for Advancing Translational Sciences (NCATS), 2010).
Potency is read from the fitted curve at half-maximal effect.

The target in this assay is Luciferin 4-monooxygenase (Photuris pensylvanica) (UniProt Q27757). Nature of the assay: Secondary Assay for Luciferase (Kinase-Glo TM) Inhibition Counterscreen. To be noted: Kinase-Glo luciferase enzyme, luminescence; series mostly up to 58.1 µM. As to the method:
NIH Chemical Genomics Center [NCGC] Malcolm Walkinshaw, Hugh Morgan, Linda Gilmore University of Edinburgh, UK MLPCN Grant: 1 R03 MH085697-01 NCGC Assay Overview: Luciferase (Kinase-Glo, Promega Corporation) was assayed for its ability to generate light using ATP and luciferin as substrates. The ATP concentration in the assay (10 uM) was within the linear range of enzyme activity for the assay conditions used. This assay was used as an counter screen for human pyruvate kinase M2 isoform.
NCGC Assay Protocol Summary: Four uL of substrate mix (final concentration, 50 mM imidazole pH 7.2, 50 mM KCl, 7 mM MgCl2, 10 uM ATP, 0.01% Tween 20, 0.05% BSA) was dispensed into white 1536 well plates. Twenty-three nL of compound was delivered by a pin tool and 2 uL of luciferase detection mix (Kinase-Glo, Promega)) was added. Following 8-minute incubation at ambient temperature, luminescence was measured by a ViewLux (Perkin Elmer) at 5 seconds exposure/plate. Data were normalized to the controls for basal activity (DMSO only) and 100% inhibition (40 uM SIB 1757) and curve fitting was performed using Hill equation.
(In general: Kinase-Glo reads ATP consumption through a luciferase reaction.)
Regarding `O=C1CCc2cc(S(=O)(=O)Nc3ccccc3-c3ccccc3)ccc2N1`, the Potency entry is “inactive”.

On to `Cc1ccc(NS(=O)(=O)c2cc3c(cc2N(C)C)NC(=O)CC3)cc1C`, for which the Potency entry is “inactive”.

For `Cc1ccc(NS(=O)(=O)c2ccc3c(c2)CCC(=O)N3)cc1C`, the Potency entry is “inactive”.

As to `O=C1CCc2cc(S(=O)(=O)Nc3ccc(F)cc3)ccc2N1`, the Potency result is “inactive”.

Turning to `O=C1NS(=O)(=O)c2ccccc21`, the Potency entry is “inactive”.

Take `CN=c1nc(-c2ccccc2)n(-c2ccccc2)s1`: the Potency result is “inactive”.

For `CCOC(=O)Cc1csc(NC(=S)NC(=O)c2ccc([N+](=O)[O-])cc2)n1`, the Potency entry was “inactive”.

As for `CC(=O)Nc1ccc(S(=O)(=O)Nc2ccc(C)c(C)c2)cc1`, the Potency result is “inactive”.

Regarding `O=C1CCc2cc(S(=O)(=O)Nc3cccc(Cl)c3)ccc2N1`, the Potency result is “inactive”.

Turning to `Cc1c(C(=O)NC(=S)Nc2ccc(NC(=O)c3cccs3)cc2)oc2ccccc12`, the Potency entry was “inactive”.

In the case of `C[C@]12CC[C@@H]3c4cc(O)c(O)cc4CC[C@H]3[C@@H]1CC[C@@H]2O`, the Potency result is “inactive”.

Regarding `N/C(=N\OC(=O)c1ccccc1)c1ccccn1`, the Potency was 4.61 µM (active).

For the molecule `O=C1CCc2cc(S(=O)(=O)Nc3ccccc3Cl)ccc2N1`, the Potency result is “inactive”.

Take `COc1cc(/C=N/N2C(C)CCCC2C)cc(OC)c1O` (stereo not given): the Potency result is “inactive”.

For the molecule `COc1cc(N2C(=O)C=CC2=O)c(OC)cc1Cl`, the Potency entry is “inactive”.

Consider `O=C1CCc2cc(S(=O)(=O)Nc3cccc4ccccc34)ccc2N1`, for which the Potency result is “inactive”.

With `Nc1ccc2nc(-c3ccccc3)sc2c1`, the Potency is 11.6 µM (active).

Take `O=C1c2ccccc2C(=O)N1c1cccc2ncccc12`: the Potency entry was “inactive”.

On to `Cc1ccc(NS(=O)(=O)c2ccc3c(c2)CCO3)cc1C`, for which the Potency result was “inactive”.

With `O=C(c1ccccc1)n1c(=S)nc2ccccn21`, the Potency was 5.17 µM (active).

Turning to `Cc1ccsc1C(=O)Nc1nc2ccccc2[nH]1`, the Potency was 16.3 µM (active).

In the case of `O=C1c2ccccc2C(=O)N1c1ccccc1O`, the Potency entry is “inactive”.

Turning to `O=C1c2ccccc2C(=O)N1c1ccc(O)cc1`, the Potency result was “inactive”.

Regarding `O=C1c2ccccc2C(=O)N1Cc1cccnc1`, the Potency result is “inactive”.

For the molecule `Cc1ccc(NS(=O)(=O)c2ccc3c(c2)CC(=O)N3C)cc1C`, the Potency entry was “inactive”.

Turning to `Cc1ccc(NS(=O)(=O)c2cc3c(cc2N2CCCCC2)NC(=O)CC3)cc1C`, the Potency entry is “inactive”.

For `Cc1ccc(-c2nc3cnccn3c2Nc2ccc(C(C)C)cc2)o1`, the Potency entry was “inactive”.

On to `Cc1sc2nc(CN3CCN(c4ccc(O)cc4)CC3)[nH]c(=O)c2c1C`, for which the Potency entry was “inactive”.

On to `Cc1ccccc1OC1=NS(=O)(=O)c2ccccc21`, for which the Potency entry was “inactive”.

`O=C1c2ccccc2C(=O)N1c1ccccn1`: the Potency result is “inactive”.

On to `COc1ccc2[nH]c3c4c(ccc3c2c1)C(=O)C=CC4=O`, for which the Potency result was “inactive”.

Regarding `Cc1ccc(NS(=O)(=O)c2cc3c(cc2Cl)NC(=O)CO3)cc1C`, the Potency entry was “inactive”.

Consider `CC(=O)N1CCCc2cc(S(=O)(=O)Nc3ccc(C)c(C)c3)ccc21`, for which the Potency entry was “inactive”.

Take `O=C1c2ccccc2C(=O)N1c1ccncc1`: the Potency entry was “inactive”.

With `O=S1(=O)N=C(Oc2cccc(Cl)c2)c2ccccc21`, the Potency result was “inactive”.

For `Cn1c2cc(S(C)=O)sc2c2cnn(Cc3cccc(N)c3)c(=O)c21` (stereo not given), the Potency result is “inactive”.

For `COc1ccc2c(c1)c1ccc3c(c1n2C)C(=O)C=CC3=O`, the Potency result is “inactive”.

For the molecule `Cc1ccc(N2C(=O)c3ccccc3C2=O)c(C)c1`, the Potency entry is “inactive”.

In the case of `CCCCN1C(=O)c2ccccc2C1=O`, the Potency result was “inactive”.

`Cc1cc(C)c2c(=O)n(CC(=O)Nc3cccc(Cl)c3C)sc2n1`: the Potency entry is “inactive”.
